Bioassay records (PubChem BioAssay)
Compounds with a hit are over-represented: about 17% of the library has one in this group of screens.
TGFb SMAD3 inh = inhibitors of TGF-b signaling | HepG2 CAGA-GFP TGF-b/SMAD3 reporter, GFP fluorescence, 18 h; TGF-beta stimulated, 500 pg/mL final | Potency, µM (top dose mostly 46.1 µM), hits mostly inhibitors | 410,000 tested, 1.2% active | AID 588855; also: nearly all actives have a fitted effect of over 65% in size
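TGF-beta reporter screen: HEPG2 CAGA-GFP, 1% FBS, 500 pg/mL TGF-beta final, 18 h; per-cell GFP summed per well; curves fitted and categorized by class.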
HT1080NT lethal = kills 2HG-producing HT-1080-NT fibrosarcoma cells. HT-1080-NT fibrosarcoma viability, CellTiter-Glo ATP luminescence, 48 h. Potency, µM (doses to about 46.1 µM), most hits filed as cytotoxic. 360,000 tested, 1.6% active. AID 686970;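 also: NT is the 2HG producing partner of a matched IDH1 knockdown line; nearly all actives have a fitted effect of over 55% in size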
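Compounds were tested in concentration-response format on HT-1080-NT cells for 48 hours at 37 degrees C. Cell viability came from CellTiter-Glo luminescence; curves were classified by r2, response magnitude and activity.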
TDP1 cell CPT = DT40-hTDP1 cell growth loss with CPT; chicken DT40 Tdp1-/-;hTDP1 cells + 20 nM CPT, ATP luminescence, 48 h; Potency, µM (top dose mostly 46.2 µM), most hits filed as inhibitors; 420,000 tested, 12% active; AID 686979; also: nearly all actives have a fitted effect of over 55% in size
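Chicken DT40 Tdp1-/- cells stably complemented with human TDP1 were seeded at 400 cells/well in medium containing 20 nM camptothecin, exposed to pin-transferred compounds, and grown at 37 °C for at least 48 hr. Viability was read as ATP luminescence.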
HepG2 viability = kills HepG2 cells in TGF-b inhibitor counter-screen. Potency, µM (doses to about 46.1 µM), hits mostly cytotoxic. HepG2 CAGA-GFP viability, ATP luminescence, 18 h. 410,000 tested, 0.76% active
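CellTiter-Glo luminescence gave cytotoxicity after 18 hours at 37 degrees C. The cells were HepG2 CAGA-GFP in 1% FBS DMEM, stimulated with 500 pg/mL TGF-beta after compound addition. %Activity was normalised to no-cell wells (complete cell-killing) and DMSO (no toxicity), and curves were fitted and classified.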
HT1080 IDH1KD tx = HT-1080 IDH1 knockdown cell toxicity (counter line). 360,000 tested, 2% active. Potency, µM (series often up to 46.1 µM), actives largely listed as cytotoxic. AID 686971. HT-1080 IDH1 knockdown viability, ATP luminescence, 48 h
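IDH1KD HT-1080 cells, 750/well, RPMI + 5% FBS; compound pinned after 2 h settling; 48 h, 37 °C; CellTiter-Glo luminescence; % activity normalised to DMSO and no-cell wells; curves fitted, classed by r2 and efficacy.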
DT40 TDP1 no CPT = qHTS for Inhibitors of human tyrosyl-DNA phosphodiesterase 1 (TDP1): qHTS in cells in absence of CPT. DT40 Tdp1-/- hTDP1 cells, no CPT, ATP luminescence, 48 h. 420,000 tested, 15% active. Potency, µM (series often up to 46.2 µM), actives largely listed as inhibitors; also: nearly all actives have a fitted effect of over 55% in size
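Cells were dispensed at 400 per well, compounds added by pin tool, plates incubated ≥48 hr at 37 °C, then CellTiter-Glo added for 30 min at room temperature before luminescence reading. Line: DT40 Tdp1-/- complemented with hTDP1; camptothecin omitted.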
Hits are given with their value; – = inactive; ? = inconclusive; · = not tested or not shown; [ ] = remark or other dose. Calls follow the shape of the dose curve; as a rule, active = well fitted curve in the direction sought with a large enough effect; inconclusive = small, poorly fitted or top-dose-only effect, or another doubt; inactive = no such curve, though single readings can be large; an effect the other way counts as inactive or inconclusive.

SMILES	TGFb SMAD3 inh	HT1080NT lethal	TDP1 cell CPT	HepG2 viability	HT1080 IDH1KD tx	DT40 TDP1 no CPT
CCCn1c(=S)[nH]c2cc(C(=O)N3CCc4ccccc4C3)ccc2c1=O	–	–	–	–	–	–
O=C(CCCc1ccccc1)NCCS(=O)(=O)N1CCN(c2ccccc2)CC1	–	–	?	–	–	?
Cc1ccc(S(=O)(=O)N(CCc2ccccc2)CC(=O)Nc2cc(C)ccc2C)cc1	–	·	?	–	·	16µM
CC1CCN(S(=O)(=O)c2ccc(S(=O)(=O)NCC3COCCO3)cc2)CC1 (stereo not drawn)	–	–	–	–	–	–
CCC1Sc2ccc(S(=O)(=O)Nc3ccc(OC)c(OC)c3)cc2NC1=O (stereo not drawn)	–	–	21µM	–	?	8.2µM
Cc1ccc(Cl)cc1NC(=O)Cn1c(=O)c(CNc2ccccc2)cc2cc3c(cc21)OCCO3	–	·	·	–	·	·
O=C(Nc1ccc2c(c1)nc1n2CCN(C2CCCCC2)C1)c1ccco1	–	–	?	–	–	?
O=C(NCc1ccccc1)c1onc(CSc2ccc(F)cc2)c1C(=O)NCc1ccccc1	–	–	18µM	–	–	?
COCCCNC(=S)NCCNc1nc2cc(C)cc(C)c2cc1C#N	–	–	?	–	–	?
COc1ccc(S(=O)(=O)N2CCOCC2)cc1C(=O)NC1CCCCCC1	–	–	–	–	–	?
CCN(CC)C(=O)C1CCCN(c2ncnc3c2c(-c2ccccc2)cn3-c2cccc(C)c2)C1 (stereo not drawn)	–	·	15µM	–	·	?
COc1ccc(NC(=O)CN(c2ccc([N+](=O)[O-])cc2)S(=O)(=O)c2ccccc2)cc1	?	–	?	–	?	?
COCC(=O)Nc1cc(C(=O)N[C@H]2CCCCNC2=O)c2c(c1)nc(-c1ccncc1)n2C	·	·	–[9.04 µM]	·	·	–
COc1cccc(N2CCN(CC(=O)Nc3ccc(S(=O)(=O)N4CCCCCC4)cc3)CC2)c1	–	–	?	–	–	13µM
CC1=C(C#N)C(c2cccnc2)C2=C(CC(c3ccc(Cl)cc3)CC2=O)N1 (stereo not drawn)	–	–	–	–	–[9.24 µM]	–
Cc1ccccc1CN1CCC(Oc2ccc(C(=O)N3CCCC3)cc2)CC1	–	–	–	–	–	–
Cc1nc(-c2ccc(F)cc2)sc1CCNC(=O)c1ccc(C(C)(C)C)cc1	?	·	15µM	–	·	16µM
CC(=O)Nc1ccc(NC(=O)c2csc([C@@H]3C[C@H](O)[C@@H](CO)O3)n2)cc1	–	–	–	–	–	–
COC(=O)c1ccc(C)c(NS(=O)(=O)c2ccc(C)c([N+](=O)[O-])c2)c1	–	–	–	–	?	?
C=CCOc1ccccc1CN1CCC(Oc2ccc(C(=O)N3CCCCC3)cc2)CC1	–	–	?	–	–	20.6µM
Cc1cc(NC(=O)Cc2ccccc2)ccc1NC(=O)c1cccs1	–	–	?	–	–	–
O=C(c1ccc2nccnc2c1)N1CCN(c2ccccc2)CC1	–	–	–	–	–	–
Cc1ccc(NS(=O)(=O)c2cccc(C(=O)NC3CCN(Cc4ccccc4)CC3)c2)cc1	–	–	4.1µM	–	–	5.8µM
Cc1cccc(C)c1NC(=O)c1sccc1SCC#N	–	–	11µM	–	–	?
O=C(NCC(=O)N1CCN(c2ccccc2)CC1)c1ccc(Cl)cc1	–	–	–	–	–	–
SMILES	TGFb SMAD3 inh	HT1080NT lethal	TDP1 cell CPT	HepG2 viability	HT1080 IDH1KD tx	DT40 TDP1 no CPT
COC(=O)c1nn(Cc2ccccc2)c(=O)c2ccccc12	–	–	?	–	–	–
Cc1nn(CCC(=O)Nc2cc(F)ccc2F)c(=O)c2nn(-c3ccccc3)c(C)c12	–	·	?	–	·	?
COC(=O)[C@@H]1Cc2c([nH]c3ccccc23)C(C)(C)N1C(=O)CCl	?	?	18.4µM	–	18.4µM	23.1µM
O=c1[nH]c(C2CCN(S(=O)(=O)Cc3ccccc3)CC2)nc2c1nnn2Cc1ccccc1	–	–	?	–	–	?
COc1ccc(OCc2cc(C(=O)N3C[C@H]4CC[C@H]3C4)no2)c(Cl)c1	–	–	–	–	–	–
CCC(C(=O)Nc1ccccc1N1CCCC1)c1ccccc1 (stereo not drawn)	–	–	?	–	–	16µM
O=C(c1cccc(C(F)(F)F)c1)N1CCOC12CCN(c1ncc(C(F)(F)F)cc1Cl)CC2	?	–	23.1µM	–	–	23.1µM
O=C(Nc1c(C(=O)c2ccccc2)oc2ccccc12)c1cc(-c2ccccc2O)n[nH]1	–	?	20.6µM	–	18.4µM	18.4µM
CCCCCCCCCC[N+](C)(C)CC/C=C1/c2ccccc2Sc2ccc(Cl)cc21	?	?	5.17µM	–	?	3.66µM
CCOC(=O)c1c(-c2ccc(C)o2)csc1NC(=S)NC(=O)c1ccccc1Br	–	?	16µM	–	?	?
Cc1ccccc1CNC1CCCCC1	–	–	–	–	–	–
COc1cccc(C(=O)NCc2ccc(-c3nc4ccccc4s3)cc2)c1	–	–	18µM	–	?	18µM
CCN(CC)c1ccc(C=C(c2nnnn2-c2ccccc2)c2nnnn2-c2ccccc2)cc1	–	–	?	–	–	10.3µM
CC(C)(C)c1ccc(C(=O)Nc2c(C(=O)c3ccc(F)cc3)oc3ccccc23)cc1	–	·	·	–	·	·
CC(C)CNC(=O)N1[C@H](c2cccs2)[C@@H](C)C(=O)[C@@H](C)[C@@H]1c1cccs1	?	·	18µM	–	·	?
COC(=O)C1Cc2c([nH]c3ccccc23)C2CCC(=O)N12 (stereo not drawn)	–	–	–	–	–	–
C=C(C)COc1ccc(-c2n[nH]c(C)c2-c2ccc(OC)c(OC)c2)c(O)c1	?	4.11µM	3.66µM	–	1.46µM	2.59µM
COc1ccc(N(C)C(=O)CCS(=O)(=O)c2cccc3nonc23)c(OC)c1	–	–	–	–	–	–
Cc1cc(C)c(CN2CCN(C(=O)Cn3cnc(C(=O)Nc4ccc(C)c(C)c4)n3)CC2)c(C)c1	16µM	?	?	–	–	–
CCc1ccc(Cn2c(CNS(=O)(=O)c3ccc4c(c3)CCCC4)nc3cccnc32)cc1	?	·	?	–	·	16.4µM
COc1cccc(NC(=O)c2oc3ccccc3c2NC(=O)C2CCCCC2)c1	–	·	?	–	·	16.4µM
COCCCNC(=S)N1CCC(NC(=O)c2ccco2)CC1	–	–	–	–	–	–
CCN1CCN(C2=C(NS(=O)(=O)c3ccc(C)cc3)C(=O)c3ccccc3C2=O)CC1	13µM	?	12µM	11µM	?	21µM
CCCn1c(C(C)C)n[nH]c1=S	–	–	–	–	–	–
